The entries come from a sample that favours hits as a whole.
BL2 CD40 inh: inhibitors of CD40-induced NF-kB signaling, primary screen, BL2 cells, luciferase reporter, single point; CD40L-induced, 4 h; inhibition, % at 10 µM; hit rate 0.94% among 83,000; AID 1053188, 2014;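 active = mean inhibition of at least 50% with a set share of replicates also reaching that level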;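 note: 0% = neutral control wells and 100% = IKK inhibitor VII at 50 µM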
* hit, by the source's call; [ ] = remark or other dose.

SMILES	BL2 CD40 inh
Cc1nn2c(NCCN(C)C)c3c(nc2c1-c1ccccc1)CCCC3	-78
Cc1ccc(-c2cnc3c(c2)C(=O)N([C@@H](C)CO)C[C@H](C)[C@H](CN(C)C(=O)CN(C)C)O3)cc1	-14[25 µM]
Cc1cc(C(=O)NCCC(c2ccccc2)c2ccccc2)c(C)o1	80*
C[C@@H]1CN([C@H](C)CO)C(=O)c2ccccc2-c2ccccc2CO[C@@H]1CN(C)C(=O)c1cc(Cl)cc(Cl)c1	66*[25 µM]
COc1ccc(C(=O)N2C[C@H]3[C@@H](c4ccccc42)[C@@H](CO)N3C(=O)c2cccc(F)c2)cc1	-4
CCN(CC(=O)Nc1c(F)cccc1F)C(=O)/C=C/c1ccc(C)o1	84*
COc1ccc(S(=O)(=O)N2CCCCN3[C@H](CO)[C@H](c4ccc(C#CC(C)C)cc4)[C@H]3C2)cc1	19
CC12C=CC(=O)C=C1CCC1C3CCC(O)(C(=O)CO)C3(C)CC(O)C12F (stereo not given)	28
OC[C@H]1[C@H](c2ccc(Br)cc2)[C@H]2CN(Cc3cncnc3)CCCCN21	0[25 µM]
C[C@@H]1CN([C@H](C)CO)C(=O)Cc2cc(NC(=O)Cc3cn(C)c4ccccc34)ccc2O[C@H]1CN(C)Cc1ccc(C(F)(F)F)cc1	72*[25 µM]
O=C(CN1C(=O)c2ccccc2S1(=O)=O)Nc1ccccn1	7
COc1ccc([C@@H]2CC=CC[C@@H](C)Oc3ccccc3C(=O)N(C)[C@@H](C(C)C)C(=O)N2)c(OC)c1 (mixture of isomers)	13[25 µM]
CS(=O)(=O)N1C[C@@H]2C(c3ccc(Br)cc3)[C@H](C1)N2CC(F)(F)F (stereo not given in full)	2
O=C(C(=Cc1ccccc1)CN1CCCCC1)c1ccccc1	73*
CC(C)NC(=O)Nc1cccc2c1O[C@@H](CN(C)C(=O)OC(C)(C)C)[C@@H](C)CN(C)C2=O	-13
C[C@H]1CN([C@@H](C)CO)C(=O)c2ccccc2-c2ccccc2CO[C@H]1CN(C)Cc1ccc(F)cc1	2
COc1ccccc1S(=O)(=O)N1[C@@H]2CNC[C@H]1[C@H]2c1ccc(-c2ccccc2C)cc1	15
CC(=O)Nc1cccc2c1O[C@H](CN(C)C(=O)OC(C)(C)C)[C@@H](C)CN(C)C2=O	2
CCCNC(=O)N1C[C@H]2[C@@H](c3ccccc31)[C@@H](CO)N2CC1CCCCC1	6
CC[C@H]1C/C=C\C[C@H](c2ccccc2)NC(=O)CCC(=O)N1	-6[25 µM]
C[C@@H]1CN(C)C(=O)c2cccc(N)c2O[C@@H]1CN(C)C(=O)OC(C)(C)C	10
COc1ccc2c3c([nH]c2c1)[C@H](CO)N(Cc1ccccc1F)CC31CN(CC2CC2)C1	3[25 µM]
CC(=O)N(C)C[C@@H]1Oc2ccccc2C(=O)N(C)C[C@@H]1C	-1
O=C1/C(=C/c2ccccc2)CN(C(=O)CCN2CCOCC2)C/C1=C\c1ccccc1	93*
Cc1ccc(N2C(=O)c3cccc4c([N+](=O)[O-])ccc(c34)C2=O)c2cccnc12	2
SMILES	BL2 CD40 inh
O=C1N[C@@H](c2ccccc2)COCc2cn(nn2)CC[C@H]1Cc1cccc(Cl)c1	-2[25 µM]
COc1ccc(S(=O)(=O)N(Cc2cccnc2)Cc2cc3ccccc3[nH]c2=O)cc1	6
CC(=O)N(CC(C)C)C[C@H]1[C@@H](c2ccc(C3=CCCC3)cc2)[C@@H](CO)N1C(C)=O	-2[25 µM]
COc1cccc(-c2ccc3c(c2)[C@H]2[C@H](CCN2C(=O)NC2CCCCC2)[C@@H](CO)N3C)c1	14
Cc1ccccc1S(=O)(=O)N1[C@H](C#N)[C@H](c2ccc(C#CC3CCCC3)cc2)[C@@H]1CO	-8
COc1ccccc1CN1CC[C@H]2[C@H](CO)Nc3ccc(-c4ccc(C(=O)N(C)C)cc4)cc3[C@H]21	-12
Cc1ccccc1-c1ccc([C@@H]2[C@H](CO)N3C(=O)CN(C(=O)c4ccncc4)C[C@@H]23)cc1	-8[25 µM]
C[C@H]1CN([C@@H](C)CO)C(=O)CCCn2cc(nn2)CO[C@H]1CN(C)C(=O)Nc1cccc(Oc2ccccn2)c1	2[25 µM]
Cc1cccnc1NCc1ccc(O)c2ncccc12	59*
COc1cccc(CN(C)C(=O)C23CC4CC(CC(NC(C)=O)(C4)C2)C3)c1OC	5
C[C@@H]1CN([C@@H](C)CO)C(=O)c2cc(NC(=O)CCN3CCOCC3)ccc2O[C@@H]1CN(C)Cc1ccc(C(F)(F)F)cc1	9[25 µM]
CCCCCCN1Cc2ccccc2C1	-16
CN1C(=O)c2cc(NC(=O)c3cnccn3)ccc2OC[C@H]2O[C@H](CC(=O)NCC3CC3)CC[C@H]21	0
CS(=O)(=O)N1C2CN(CC3CC3)CC1C2c1ccc(Br)cc1 (stereo not given)	-9
COc1cccc(NC(=O)N[C@@H]2C=C[C@@H](CC(=O)NCc3ccncn3)O[C@@H]2CO)c1	0[25 µM]
CN(C)C(=O)c1cc2c(c(-c3cccc(-c4ccccc4)c3)n1)[C@H](CCO)N([S@@](=O)C(C)(C)C)C2	23
C[C@H]1CN([C@@H](C)CO)C(=O)Cc2cc(NS(=O)(=O)c3cccs3)ccc2O[C@@H]1CN(C)Cc1ccc(Cl)c(Cl)c1	57*
O=C(C[C@H]1C[C@@H]2c3cc(NS(=O)(=O)c4ccccc4)ccc3O[C@@H]2[C@@H](CO)O1)N1CCOCC1	-6[25 µM]
O=C(C[C@@H]1CC[C@H]2[C@@H](COC[C@@H](O)CN2Cc2ccc(C(F)(F)F)cc2)O1)N1CCc2ccccc2C1	2[25 µM]

Screens from PubChem BioAssay.
